“And” between values parts separate entries of the source, which are not always exact repeats. Identical values can stand only once. Some structures have more than one record in an assay (separate samples or runs), and their calls can disagree. The source made the active and inactive calls. The calls were made as follows: active = hit-call score of the fitted dose curve at least 0.9, where 1 is the maximum; inactive = score below 0.9.
Assay: CCTE_Shafer_MEA_dev_firing_rate_mean: CCTE's Neural Network Formation Assay for Mean Firing Rate, Shafer Lab (AID 2284031);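 as to AC50: curve fitted for loss of firing so AC50 reflects decreased mean firing rate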
Method in brief: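 Steps: seed rat cortical cells (1.5 x 10^5/well) with laminin on PEI-coated MEA; dose day 0; record DIV 5/7/9/12, full media and compound exchange after DIV 5 and 9 recordings; compute well-mean firing rate AUC.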

Structure (SMILES)	AC50	outcome
C=C(C)[C@H]1Cc2c(ccc3c2O[C@@H]2COc4cc(OC)c(OC)cc4[C@@H]2C3=O)O1	19.6 nM (active) and 16.2 nM (active)	
CC(=NC#N)N(C)Cc1ccc(Cl)nc1		inactive
CC(C)[C@H](C(=O)O[C@H](C#N)c1cccc(Oc2ccccc2)c1)c1ccc(Cl)cc1	3.13 µM (active)	
CCOP(=S)(Oc1cnc(C(C)(C)C)nc1)OC(C)C (stereo not drawn)	12.2 µM (active)	inactive
CN1COCN(Cc2cnc(Cl)s2)C1=N[N+](=O)[O-]		inactive
CCOC(=O)CC(SP(=O)(OC)OC)C(=O)OCC (stereo not drawn)		inactive
CSC1=N[C@@](C)(c2ccccc2)C(=O)N1Nc1ccccc1		inactive
C#CCC1=C(C)C(OC(=O)C2C(C=C(C)C)C2(C)C)CC1=O (stereo not drawn)		inactive
C[N+]1(C)CCCCC1		inactive
CCOP(=O)(NC(C)C)Oc1ccc(SC)c(C)c1 (stereo not drawn)	22 µM (active)	inactive
CC[C@H](C)[C@H]1O[C@]2(C=C[C@@H]1C)C[C@@H]1C[C@@H](C/C=C(\C)[C@@H](O[C@H]3C[C@H](OC)[C@@H](O[C@H]4C[C@H](OC)[C@@H](NC)[C@H](C)O4)[C@H](C)O3)[C@@H](C)/C=C/C=C3\CO[C@@H]4[C@H](O)C(C)=C[C@@H](C(=O)O1)[C@]34O)O2	6.97 nM (active) and 2.42 nM (active)	
CCOP(=S)(OCC)SCCSCC		inactive
COP(=O)(NC(C)=O)SC (stereo not drawn)		inactive
CCOP(=S)(OCC)Oc1ccc2c(C)c(Cl)c(=O)oc2c1	29.6 µM (active)	
O=[N+]([O-])c1cc(C(F)(F)F)c(Cl)c([N+](=O)[O-])c1Nc1ncc(C(F)(F)F)cc1Cl	0.786 µM (active)	
CN(C)[C@@H]1C(=O)C(C(N)=O)=C(O)[C@@]2(O)C(=O)C3=C(O)c4c(O)cccc4[C@@](C)(O)[C@H]3[C@H](O)[C@@H]12		inactive
CC(C)=CC1C(C(=O)OCN2C(=O)C3=C(CCCC3)C2=O)C1(C)C (stereo not drawn)		inactive
CON=C(C(=O)OC)c1ccccc1CON=C(C)c1cccc(C(F)(F)F)c1	639 nM (active) and 964 nM (active)	
CC(C)N(C(=O)SCC(Cl)=C(Cl)Cl)C(C)C		inactive
COP(=O)(OC)C(O)C(Cl)(Cl)Cl (stereo not drawn)		inactive
CC1=NNC(=O)N(/N=C/c2cccnc2)C1		inactive
C[Si](Cn1cncn1)(c1ccc(F)cc1)c1ccc(F)cc1		inactive

Assay: CCTE_Shafer_MEA_dev_per_burst_spike_percent: CCTE's Neural Network Formation Assay for Percent of Spikes in a Burst, Shafer Lab (AID 2284032);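 as to AC50: fitted as a decrease in burst spike percentage below DMSO baseline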
Method in brief: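 Value is trapezoidal AUC over recordings on days 5, 7, 9 and 12 of the well-mean fraction of spikes falling in single-electrode bursts; rat cortical cultures exposed continuously from plating, treatment renewed DIV 5 and 9, fitted downward against DMSO.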

Structure (SMILES)	AC50	outcome
C=C(C)[C@H]1Cc2c(ccc3c2O[C@@H]2COc4cc(OC)c(OC)cc4[C@@H]2C3=O)O1	24.4 nM (active) and 20.6 nM (active)	
CC(=NC#N)N(C)Cc1ccc(Cl)nc1		inactive
CC(C)[C@H](C(=O)O[C@H](C#N)c1cccc(Oc2ccccc2)c1)c1ccc(Cl)cc1	5.46 µM (active)	
CCOP(=S)(Oc1cnc(C(C)(C)C)nc1)OC(C)C (stereo not drawn)	89.1 µM (active) and 12.9 µM (active)	
CN1COCN(Cc2cnc(Cl)s2)C1=N[N+](=O)[O-]		inactive
CCOC(=O)CC(SP(=O)(OC)OC)C(=O)OCC (stereo not drawn)		inactive
CSC1=N[C@@](C)(c2ccccc2)C(=O)N1Nc1ccccc1		inactive
C#CCC1=C(C)C(OC(=O)C2C(C=C(C)C)C2(C)C)CC1=O (stereo not drawn)	9.95 µM (active)	
C[N+]1(C)CCCCC1		inactive
CCOP(=O)(NC(C)C)Oc1ccc(SC)c(C)c1 (stereo not drawn)	40.7 µM (active)	inactive
CC[C@H](C)[C@H]1O[C@]2(C=C[C@@H]1C)C[C@@H]1C[C@@H](C/C=C(\C)[C@@H](O[C@H]3C[C@H](OC)[C@@H](O[C@H]4C[C@H](OC)[C@@H](NC)[C@H](C)O4)[C@H](C)O3)[C@@H](C)/C=C/C=C3\CO[C@@H]4[C@H](O)C(C)=C[C@@H](C(=O)O1)[C@]34O)O2	88.8 nM (active) and 3.52 nM (active)	
CCOP(=S)(OCC)SCCSCC		inactive
COP(=O)(NC(C)=O)SC (stereo not drawn)		inactive
CCOP(=S)(OCC)Oc1ccc2c(C)c(Cl)c(=O)oc2c1	50 µM (active)	
O=[N+]([O-])c1cc(C(F)(F)F)c(Cl)c([N+](=O)[O-])c1Nc1ncc(C(F)(F)F)cc1Cl	0.669 µM (active)	
CN(C)[C@@H]1C(=O)C(C(N)=O)=C(O)[C@@]2(O)C(=O)C3=C(O)c4c(O)cccc4[C@@](C)(O)[C@H]3[C@H](O)[C@@H]12	50 µM (active)	
CC(C)=CC1C(C(=O)OCN2C(=O)C3=C(CCCC3)C2=O)C1(C)C (stereo not drawn)		inactive
CON=C(C(=O)OC)c1ccccc1CON=C(C)c1cccc(C(F)(F)F)c1	1.11 µM (active) and 1.32 µM (active)	
CC(C)N(C(=O)SCC(Cl)=C(Cl)Cl)C(C)C	24.4 µM (active)	
COP(=O)(OC)C(O)C(Cl)(Cl)Cl (stereo not drawn)	50 µM (active)	inactive
CC1=NNC(=O)N(/N=C/c2cccnc2)C1		inactive
C[Si](Cn1cncn1)(c1ccc(F)cc1)c1ccc(F)cc1		inactive
